# Measurements from PubChem BioAssay (NCATS).
# Unmarked numbers belong to inactive results. Results filed as inconclusive are left out. Entries that show only a call come without a potency. Active and inactive are the calls of the source. Unless noted, calls come from the whole dose curve; as a rule, active = well fitted curve in the direction sought with a large enough effect; inconclusive = small, poorly fitted or top-dose-only effect, or another doubt; inactive = no such curve, though single readings can be large; an effect the other way counts as inactive or inconclusive.
# How the values were obtained:
# [1] = target: Glutathione peroxidase 1 (Homo sapiens) (UniProt P07203); assay: Primary qHTS Assay for Inhibitors of Recombinant Selenoprotein Glutathione Peroxidase 1 (GPX1) (AID 1845191); note: nearly all actives have a fitted effect of over 65% in size
# Glutathione peroxidase 1 (Homo sapiens), sequence (P07203 whole entry, looked up): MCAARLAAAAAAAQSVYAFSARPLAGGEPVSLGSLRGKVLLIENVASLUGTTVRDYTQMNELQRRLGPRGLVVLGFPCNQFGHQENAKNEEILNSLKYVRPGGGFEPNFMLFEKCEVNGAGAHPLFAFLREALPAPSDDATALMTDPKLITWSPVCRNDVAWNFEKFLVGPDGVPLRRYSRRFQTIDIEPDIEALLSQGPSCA
# Procedure, shortened: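 GR-coupled readout: NADPH consumption tracked by fluorescence, ex 340/em 450 nm, at t=0 and after 15 min at RT. Final mix 10 nM GPX1, 1 mM GSH, 0.5 mM CHP, 0.5 mM NADPH, 100 nM GR, 0.01% BSA, following 30 min enzyme–compound preincubation.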
# [2] = target: Phospholipid hydroperoxide glutathione peroxidase GPX4 (Homo sapiens) (UniProt P36969); assay: Primary qHTS Assay for Inhibitors of Recombinant Selenoprotein Glutathione Peroxidase 4 (GPX4) (AID 1845192); note: nearly all actives have a fitted effect of over 65% in size; note: potency is the fitted concentration of half-maximal effect
# Phospholipid hydroperoxide glutathione peroxidase GPX4 (Homo sapiens), sequence (P36969 whole entry, looked up): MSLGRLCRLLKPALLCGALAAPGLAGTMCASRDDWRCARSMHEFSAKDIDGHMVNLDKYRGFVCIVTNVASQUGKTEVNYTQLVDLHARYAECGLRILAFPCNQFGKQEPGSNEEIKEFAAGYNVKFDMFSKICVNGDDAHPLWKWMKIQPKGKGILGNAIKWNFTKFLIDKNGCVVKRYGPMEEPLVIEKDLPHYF
# Procedure, shortened: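 Steps: GPX4 plus compound, 30 min RT; add GR/GSH/NADPH master mix; start with cumene hydroperoxide; read 340/450 nm fluorescence at 0 and 15 min. Finals were 200 nM GPX4, 1 mM GSH, 0.5 mM CHP, 0.5 mM NADPH, 100 nM GR.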
# [3] = qHTS for inhibitors of Rabies Virus screened against the NCATS CANVASS Library (AID 1347402; calls by dose curve; note: series mostly up to about 46 µM)
# [4] = target: DNA repair nuclease/redox regulator APEX1 (Homo sapiens) (UniProt P27695); assay: qHTS Validation Assay for Inhibitors of the Human Apurinic/apyrimidinic Endonuclease 1 (APE1) (AID 1705;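 note: TAMRA fluorescence gain over two minutes as APE1 cuts a quenched THF abasic duplex; series mostly up to about 57 µM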)
# DNA repair nuclease/redox regulator APEX1 (Homo sapiens), sequence (P27695 whole entry, looked up): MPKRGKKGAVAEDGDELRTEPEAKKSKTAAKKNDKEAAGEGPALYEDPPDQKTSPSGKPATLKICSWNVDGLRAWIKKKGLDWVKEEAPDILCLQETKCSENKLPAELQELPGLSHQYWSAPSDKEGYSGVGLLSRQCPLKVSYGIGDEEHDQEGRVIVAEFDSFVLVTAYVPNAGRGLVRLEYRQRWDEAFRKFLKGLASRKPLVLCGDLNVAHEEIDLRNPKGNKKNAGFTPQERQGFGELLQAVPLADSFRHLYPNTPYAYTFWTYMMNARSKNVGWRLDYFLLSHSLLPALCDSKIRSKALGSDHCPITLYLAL
# Procedure, shortened: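 Fluorogenic double-stranded THF abasic-site substrate (5'-TAMRA/3'-BHQ-2), 50 nM final. Enzyme preincubated with compound 15 min at room temperature, then substrate added. Kinetic fluorescence (ex 525/em 598 nm) read three times at 60 s intervals; activity taken as third-minus-first read difference.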
# [5] = Counterscreen for APE1 Inhibitors: Fluorescent Dye Displacement Validation Assay (AID 1707)
# Procedure, shortened: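 Loss of Thiazole Orange fluorescence marks promiscuous DNA binders. The dye (250 nM) is mixed with 50 nM abasic-site dsDNA in pH7.5 Tris buffer containing MgCl2, then compounds are added and emission is read once.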
# [6] = Validation screen for inhibitors of Lassa infection (AID 463096; calls by dose curve; note: potency is the fitted concentration of half-maximal effect)
# [7] = Validation screen for small molecules that induce DNA re-replication in MCF 10A normal breast cells (AID 463097); note: nearly all actives have a fitted effect of over 60% in size; note: potency is the fitted concentration of half-maximal effect
# Procedure, shortened: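 MCF 10A cells exposed to compound 48 hr at 37 C, 5% CO2, then Hoechst-stained 40 min. Laser-scanning imaging of nuclear DNA content (405 nm ex, 500-530 nm em); re-replication scored as rise in nuclei with elevated fluorescence intensity.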
# [8] = target: M-phase phosphoprotein 8 (Homo sapiens) (UniProt Q99549); assay: qHTS Validation Assay for Inhibitors for MPP8 Chromodomain Interactions with Methylated Histone Tails (AID 488949); note: nearly all actives have a fitted effect of over 55% in size; note: potency is the fitted concentration of half-maximal effect
# M-phase phosphoprotein 8 (Homo sapiens), sequence (Q99549 whole entry, looked up): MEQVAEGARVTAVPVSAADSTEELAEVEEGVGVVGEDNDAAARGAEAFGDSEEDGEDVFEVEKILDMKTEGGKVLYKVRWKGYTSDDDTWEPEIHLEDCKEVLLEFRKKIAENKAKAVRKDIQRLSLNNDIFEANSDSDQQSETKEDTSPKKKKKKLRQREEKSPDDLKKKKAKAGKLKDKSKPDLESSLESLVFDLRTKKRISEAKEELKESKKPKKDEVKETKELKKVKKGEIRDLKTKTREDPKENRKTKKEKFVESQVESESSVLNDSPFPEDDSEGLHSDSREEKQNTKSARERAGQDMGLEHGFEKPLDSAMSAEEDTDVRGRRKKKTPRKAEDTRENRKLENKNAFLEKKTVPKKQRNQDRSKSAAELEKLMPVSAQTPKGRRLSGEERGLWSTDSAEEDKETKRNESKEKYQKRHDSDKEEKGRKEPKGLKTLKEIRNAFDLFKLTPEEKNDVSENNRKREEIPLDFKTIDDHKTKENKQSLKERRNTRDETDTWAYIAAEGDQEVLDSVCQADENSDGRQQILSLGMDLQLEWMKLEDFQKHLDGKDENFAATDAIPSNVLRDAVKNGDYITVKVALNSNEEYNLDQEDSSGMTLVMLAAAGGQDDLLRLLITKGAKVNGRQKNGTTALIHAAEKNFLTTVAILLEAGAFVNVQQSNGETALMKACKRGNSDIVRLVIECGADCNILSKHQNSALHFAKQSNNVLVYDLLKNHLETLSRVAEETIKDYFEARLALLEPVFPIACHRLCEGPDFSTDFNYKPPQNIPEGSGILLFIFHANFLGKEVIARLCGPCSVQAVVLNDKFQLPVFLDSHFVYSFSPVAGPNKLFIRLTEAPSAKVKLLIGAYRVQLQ
# Procedure, shortened: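 MPP8 (50 nM) was pre-bound to 50 nM biotinylated H3(1-18)K9me3 peptide in PBS pH 7.4 with 0.01% Tween-20. Compounds were then added for 30 min at room temperature, and complex disruption was read by AlphaScreen with streptavidin donor and nickel-chelate acceptor beads.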
# [9] = target: Transient receptor potential cation channel subfamily V member 1 (Homo sapiens) (UniProt Q8NER1); assay: HTS Assay for Compounds that Act as Enhancers of the Vanilloid Receptor 1 (AID 488979)
# Transient receptor potential cation channel subfamily V member 1 (Homo sapiens), sequence (Q8NER1 whole entry, looked up): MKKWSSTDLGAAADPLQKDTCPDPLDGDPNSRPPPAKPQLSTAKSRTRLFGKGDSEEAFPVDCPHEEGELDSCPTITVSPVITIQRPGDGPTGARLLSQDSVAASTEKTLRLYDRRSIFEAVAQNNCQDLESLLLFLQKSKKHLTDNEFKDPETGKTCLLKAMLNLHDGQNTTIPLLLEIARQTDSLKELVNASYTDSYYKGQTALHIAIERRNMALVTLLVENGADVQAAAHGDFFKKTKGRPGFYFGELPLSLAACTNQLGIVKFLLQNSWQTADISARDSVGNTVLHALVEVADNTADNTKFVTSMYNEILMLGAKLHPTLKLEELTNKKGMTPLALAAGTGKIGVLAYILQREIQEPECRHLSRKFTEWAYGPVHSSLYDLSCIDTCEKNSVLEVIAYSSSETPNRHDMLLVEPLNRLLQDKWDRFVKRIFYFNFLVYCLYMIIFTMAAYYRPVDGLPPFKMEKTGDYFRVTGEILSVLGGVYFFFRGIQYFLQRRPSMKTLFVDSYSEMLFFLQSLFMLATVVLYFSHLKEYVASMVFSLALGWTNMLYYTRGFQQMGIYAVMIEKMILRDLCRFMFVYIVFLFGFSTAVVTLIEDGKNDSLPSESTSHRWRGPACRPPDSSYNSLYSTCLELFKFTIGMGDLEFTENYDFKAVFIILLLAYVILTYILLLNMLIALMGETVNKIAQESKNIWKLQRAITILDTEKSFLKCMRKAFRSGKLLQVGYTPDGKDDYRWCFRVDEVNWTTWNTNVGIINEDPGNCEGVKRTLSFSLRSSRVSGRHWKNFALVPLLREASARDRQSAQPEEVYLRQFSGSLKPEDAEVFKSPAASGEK
# Procedure, shortened: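 TRPV1 cells loaded with Fluo-8 calcium dye; compound added and Ca2+ signal (ex 480/em 520 nm) followed 3 min, then capsaicin at EC20 added and read 2 more min to detect enhancement.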
# [10] = target: Thyrotropin receptor (Homo sapiens) (UniProt P16473); assay: qHTS Assay for Antagonists of the Thyroid Stimulating Hormone Receptor (AID 488980); note: series mostly up to about 58 µM
# Thyrotropin receptor (Homo sapiens), sequence (P16473 whole entry, looked up): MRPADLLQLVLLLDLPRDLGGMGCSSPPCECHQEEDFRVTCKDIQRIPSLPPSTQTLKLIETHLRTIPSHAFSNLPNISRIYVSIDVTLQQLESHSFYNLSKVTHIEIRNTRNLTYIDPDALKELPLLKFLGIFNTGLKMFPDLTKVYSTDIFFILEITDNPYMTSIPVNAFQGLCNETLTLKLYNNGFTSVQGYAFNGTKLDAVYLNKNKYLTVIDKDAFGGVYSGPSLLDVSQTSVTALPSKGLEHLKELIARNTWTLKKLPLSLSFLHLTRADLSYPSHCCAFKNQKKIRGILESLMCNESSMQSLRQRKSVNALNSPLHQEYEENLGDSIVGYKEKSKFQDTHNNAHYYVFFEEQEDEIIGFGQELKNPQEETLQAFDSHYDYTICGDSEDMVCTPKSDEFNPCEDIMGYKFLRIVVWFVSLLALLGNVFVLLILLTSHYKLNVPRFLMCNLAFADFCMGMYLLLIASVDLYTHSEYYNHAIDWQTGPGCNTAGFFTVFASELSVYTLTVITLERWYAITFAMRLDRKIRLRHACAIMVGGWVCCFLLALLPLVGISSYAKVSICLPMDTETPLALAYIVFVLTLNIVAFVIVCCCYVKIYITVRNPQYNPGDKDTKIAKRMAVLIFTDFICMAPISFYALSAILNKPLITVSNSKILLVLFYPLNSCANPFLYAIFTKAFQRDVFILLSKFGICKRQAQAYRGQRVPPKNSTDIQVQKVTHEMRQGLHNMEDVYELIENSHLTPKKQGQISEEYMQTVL
# Procedure, shortened: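 TSHR-transfected HEK293 cells (2000/well) in HEPES-buffered HBSS with 70 uM RO 20-1724 were stimulated with 4 nM TSH (EC80, final) in the presence of compound. cAMP was measured by HTRF competition after lysis and 30 min at RT.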
# [11] = target: Thyrotropin-releasing hormone receptor (Homo sapiens) (UniProt P34981); assay: qHTS for Small Molecule Agonists and Allosteric Enhancers of Human TRH Receptor: Validation Screen for Agonists (AID 493127;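 active = calcium activation more than 3 SD above the typical response in the agonist read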;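 note: intracellular calcium rise by fluo-8 fluorescence before TRH EC20 addition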); details: TRH receptor agonist cell assay; at 2 µM; stronger effect = higher value
# Thyrotropin-releasing hormone receptor (Homo sapiens), sequence (P34981 whole entry, looked up): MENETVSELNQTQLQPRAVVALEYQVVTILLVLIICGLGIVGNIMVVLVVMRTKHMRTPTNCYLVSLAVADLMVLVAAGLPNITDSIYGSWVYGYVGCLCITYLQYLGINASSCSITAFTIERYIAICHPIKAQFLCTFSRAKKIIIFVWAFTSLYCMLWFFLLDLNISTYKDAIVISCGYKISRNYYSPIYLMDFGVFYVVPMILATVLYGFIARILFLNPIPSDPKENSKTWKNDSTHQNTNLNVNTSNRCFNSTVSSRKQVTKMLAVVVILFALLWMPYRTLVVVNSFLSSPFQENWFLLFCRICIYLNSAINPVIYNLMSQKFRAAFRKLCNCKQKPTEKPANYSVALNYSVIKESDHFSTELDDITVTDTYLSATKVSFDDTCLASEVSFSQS
# Procedure, shortened: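 Read-out: intracellular calcium release measured kinetically by FDSS (fluo-8, ex 480/em 530 nm), 1 reading/s after a 10-cycle baseline. TRHR cells, 2000/well, cultured 18 h at 33.5C, dye-loaded at room temp. Compound-evoked positive calcium signal flags agonists.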
smiles,measurement,setting,value
C[C@@H](C1CC[C@@]2(O)C3=CC(=O)[C@@H]4C[C@@H](O)[C@@H](O)C[C@]4(C)[C@H]3CC[C@]12C)[C@H](O)CCC(C)(C)O (stereo partly drawn),Potency,[1],inactive
same,Potency,[2],inactive
CC(C)[C@]12O[C@H]1[C@@H]1O[C@@]13[C@@]1(C)CCC4=C(COC4=O)[C@@H]1C[C@@H]1O[C@@]13C2=O,Potency,[1],inactive
same,Potency,[2],inactive
CC(=O)OC[C@H]1O[C@@H]([S-])[C@H](OC(C)=O)[C@@H](OC(C)=O)[C@@H]1OC(C)=O.CC[PH+](CC)CC.[Au],Potency,[2],inactive
C/C=C(\C)C(=O)N[C@@H](c1ccccc1)[C@@H](O)C(=O)O[C@H]1C[C@@]2(O)[C@@H](OC(=O)c3ccccc3)[C@@H]3[C@]4(OC(C)=O)CO[C@@H]4C[C@H](O)[C@@]3(C)C(=O)[C@H](OC(C)=O)C(=C1C)C2(C)C,Potency,[1],inactive
same,Potency,[2],inactive
C=C(C)[C@@H]1CCC(C)=C[C@H]1c1c(O)cc(CCCCC)cc1O,Potency,[1],inactive
same,Potency,[2],17.8 µM (active)
C[C@@]12OC(=O)[C@]1([C@@H](O)[C@@H]1C=CCCC1)NC(=O)[C@@H]2CCCl,Potency,[1],inactive
same,Potency,[2],inactive
C[C@@H]1O[C@H](c2c(O)cc(O)c3c(=O)cc(-c4ccc(O)cc4)oc23)[C@H](O)[C@H](O)[C@H]1O,outcome,[3],inactive
CN1C(=O)[C@@H](NC(=O)[C@H](CCC(F)(F)F)[C@H](CCC(F)(F)F)C(N)=O)N=C(c2ccccc2)c2ccccc21,Potency,[1],inactive
same,Potency,[2],inactive
CC(C)(O)/C=C\C(=O)[C@](C)(O)[C@H]1[C@H](O)C[C@]2(C)[C@@H]3CC=C4[C@@H](C=C(O)C(=O)C4(C)C)[C@]3(C)C(=O)C[C@@]12C,Potency,[1],inactive
same,Potency,[2],inactive
CO[C@H]1CCC(O[C@H]2C[C@H]([C@]3(C)CC[C@]4(C[C@H](O)[C@@H](C)[C@@H]([C@@H](C)/C=C(\C)C(=O)[C@H](C)C[C@H](C)C(=O)O)O4)O3)O[C@]3(O[C@@H]([C@H]4O[C@@](O)(CO)[C@H](C)C[C@@H]4C)C[C@@H]3C)[C@@H]2C)O[C@@H]1C (stereo partly drawn),Potency,[1],inactive
same,Potency,[2],inactive
Cn1c(COP(=O)(NCCBr)NCCBr)cnc1[N+](=O)[O-],Potency,[1],inactive
same,Potency,[2],inactive
O=C(O)CNC(=O)C1C(=O)N(C2CCCCC2)C(=O)N(C2CCCCC2)C1=O,Potency,[1],inactive
same,Potency,[2],inactive
C[C@]12COC(=O)C[C@@H]1CC[C@@H]1[C@@H]2CC[C@@]2(C)[C@H]1CC[C@]2(C)O,Potency,[1],inactive
same,Potency,[2],inactive
C[C@@H]1CC[C@@]2(OC1)O[C@H]1C[C@H]3[C@@H]4CC=C5C[C@@H](O[C@@H]6O[C@H](CO)[C@@H](O[C@@H]7O[C@@H](C)[C@H](O)[C@@H](O)[C@H]7O)[C@H](O)[C@H]6O[C@@H]6O[C@@H](C)[C@H](O)[C@@H](O)[C@H]6O)CC[C@]5(C)[C@H]4CC[C@]3(C)[C@H]1[C@@H]2C,Potency,[1],inactive
same,Potency,[2],inactive
COC[C@H]1OC(=O)c2coc3c2[C@@]1(C)C1=C(C3=O)[C@@H]2CC[C@H](O)[C@@]2(C)C[C@H]1OC(C)=O,Potency,[1],inactive
same,Potency,[2],inactive
CCCN1CCC[C@@H](c2cccc(C#N)c2)C1,Potency,[4],inactive
same,outcome,[5],inactive
same,Potency,[6],inactive
same,Potency,[7],inactive
same,Potency,[8],inactive
same,outcome,[9],inactive
same,outcome,[10],inactive
same,activation,[11],1.31%
N#CC(=Cc1ccc(O)c(O)c1)C(N)=S,outcome,[5],inactive
same,Potency,[6],inactive
same,Potency,[7],inactive
same,Potency,[8],44.7 µM (active)
same,outcome,[9],inactive
same,outcome,[10],inactive
same,activation,[11],3.19%
NNCc1cccc(O)c1,Potency,[4],inactive
same,outcome,[5],inactive
same,Potency,[6],inactive
same,Potency,[7],inactive
same,Potency,[8],inactive
same,outcome,[9],inactive
same,outcome,[10],inactive
same,activation,[11],0.875%
NC(Cn1ccc(=O)[nH]c1=O)C(=O)O (stereo not drawn),Potency,[4],inactive
same,outcome,[5],inactive
same,Potency,[6],inactive
same,Potency,[7],inactive
same,Potency,[8],inactive
same,outcome,[9],inactive
same,outcome,[10],inactive
same,activation,[11],0.375%
C=CCN1CC[C@@]2(C)c3cc(O)ccc3CC1[C@@H]2C,Potency,[4],inactive
same,outcome,[5],inactive
same,Potency,[6],inactive
same,Potency,[7],inactive
same,Potency,[8],inactive
same,outcome,[9],inactive
same,outcome,[10],inactive
same,activation,[11],1.19%
CN1CCC23CCCC[C@H]2C1Cc1ccc(O)cc13 (stereo partly drawn),Potency,[4],inactive
same,outcome,[5],inactive
same,Potency,[6],inactive
same,Potency,[7],inactive
same,Potency,[8],inactive
same,outcome,[9],inactive
same,outcome,[10],inactive
same,activation,[11],0.625%
COc1ccc2c(c1O)-c1cccc3c1C(C2)N(C)CC3 (stereo not drawn),Potency,[4],inactive
same,outcome,[5],inactive
same,Potency,[6],inactive
same,Potency,[7],inactive
same,Potency,[8],44.7 µM (active)
same,outcome,[9],inactive
same,outcome,[10],inactive
same,activation,[11],1.19%
CCCCN1C2CCC1CC(OC(c1ccc(F)cc1)c1ccc(F)cc1)C2 (stereo not drawn),Potency,[4],inactive
same,outcome,[5],inactive
same,Potency,[6],10 µM (active)
same,Potency,[7],20 µM (active)
same,Potency,[8],inactive
same,outcome,[10],inactive
same,activation,[11],8.5%
CC1Cc2cc3c(cc2C(c2ccc(N)cc2)=NN1)OCO3 (stereo not drawn),Potency,[4],inactive
same,outcome,[5],inactive
same,Potency,[6],inactive
same,Potency,[7],inactive
same,Potency,[8],56.2 µM (active)
same,outcome,[9],inactive
same,outcome,[10],inactive
same,activation,[11],0.188%
C[C@H]1OC[C@@H](C[N+](C)(C)C)O1,Potency,[4],inactive
same,outcome,[5],inactive
same,Potency,[6],inactive
same,Potency,[7],inactive
same,Potency,[8],inactive
same,outcome,[9],inactive
same,outcome,[10],inactive
same,activation,[11],24.3%
CCN(CC)C(=O)N[C@@H]1C[C@@H]2c3cccc4[nH]cc(c34)C[C@H]2N(C)C1,Potency,[4],inactive
same,outcome,[5],inactive
same,Potency,[6],inactive
same,Potency,[7],inactive
same,outcome,[9],inactive
same,outcome,[10],inactive
same,activation,[11],-2.62%
